Results taken from PubChem BioAssay (EPA / NIEHS).
“And” between values parts separate entries of the source, which are not always exact repeats. Identical values can stand only once. The source holds several records for some structures; these can differ, active in one and inactive in another. The source made the active and inactive calls. Rule for the calls, unless noted: active = hit-call score of the fitted dose curve at least 0.9, where 1 is the maximum; inactive = score below 0.9.

What was measured:
[1] = biological target: Peroxisome proliferator-activated receptor gamma (Homo sapiens) (UniProt P37231); test: OT_PPARg_PPARgSRC1_1440: Odyssey Thera (OT) 24-hour Protein-Complementation Assay for Peroxisome Proliferator-activated Receptor Gamma/ SRC-1 Co-activator (AID 2283388; active = hit-call score of the fitted dose curve at least 0.9, where 1 is the maximum)
Peroxisome proliferator-activated receptor gamma (Homo sapiens), sequence (P37231 whole entry, looked up, the tested form may be a part): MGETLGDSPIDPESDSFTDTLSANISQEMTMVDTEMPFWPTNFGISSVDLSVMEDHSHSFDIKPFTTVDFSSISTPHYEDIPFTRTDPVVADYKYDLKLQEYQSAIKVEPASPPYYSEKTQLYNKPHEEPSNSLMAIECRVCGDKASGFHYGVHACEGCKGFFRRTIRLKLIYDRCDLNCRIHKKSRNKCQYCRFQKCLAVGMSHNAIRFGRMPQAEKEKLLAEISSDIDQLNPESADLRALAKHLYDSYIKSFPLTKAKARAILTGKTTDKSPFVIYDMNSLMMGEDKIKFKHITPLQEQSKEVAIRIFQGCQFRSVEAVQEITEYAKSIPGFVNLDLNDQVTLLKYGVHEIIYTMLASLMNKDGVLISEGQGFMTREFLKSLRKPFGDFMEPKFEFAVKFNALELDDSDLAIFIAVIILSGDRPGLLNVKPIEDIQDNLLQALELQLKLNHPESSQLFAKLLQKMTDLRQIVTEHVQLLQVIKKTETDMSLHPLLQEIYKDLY
How it was run: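 HEK293T transiently transfected with PPARg/SRC-1 split-Venus YFP fusions 48 h before dosing, then treated 24 h at 37C. Fixed cells imaged; nuclear/cytoplasmic 488 nm fluorescence ratio, gain of signal versus DMSO.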

[2] = CEETOX_H295R_OHPREG: CeeTox H295R High-throughput Steroidogenesis Assay for OH-Pregnenolone (OHPREG) (AID 2283434); conditions: actives raise or lower the signal
How it was run: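 Hormone levels in spent medium were measured by tandem mass spectrometry following liquid-liquid extraction. Cells (H295R) had been forskolin-stimulated (10 uM, 48 h) before a 48 h chemical exposure at 0.1% DMSO, with activity fitted in both directions against DMSO.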

[3] = CEETOX_H295R_OHPROG: CeeTox H295R High-throughput Steroidogenesis Assay for OH-Progesterone (OHPROG) (AID 2283435); conditions: actives raise or lower the signal;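 for AC50: human adrenal H295R cells primed 48 h with 10 µM forskolin; 17alpha-hydroxyprogesterone secreted into medium measured by HPLC-MS/MS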
How it was run: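 Secreted 17alpha-hydroxyprogesterone is read by tandem MS from media of forskolin-primed H295R cells dosed with chemical for 48 h. Activity is fitted in both directions against DMSO baseline; cytotoxic concentrations are re-tested diluted.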

[4] = CEETOX_H295R_CORTIC: CeeTox H295R High-throughput Steroidogenesis Assay for Corticosterone (CORTIC) (AID 2283437); conditions: actives raise or lower the signal;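 note: corticosterone secreted into medium quantified by mass spectrometry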
How it was run: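 Corticosterone secreted into medium is measured by reverse-phase HPLC with tandem MS following liquid-liquid extraction. Cells are forskolin-stimulated (10 uM, 48 h) before 48 h test exposure; activity fitted in both directions against DMSO.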

[5] = CEETOX_H295R_DOC: CeeTox H295R High-throughput Steroidogenesis Assay for DOC (AID 2283439); conditions: actives raise or lower the signal
How it was run: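 Secreted DOC was quantified from H295R media by HPLC-MS/MS after 48 h chemical exposure following 48 h forskolin (10 uM) prestimulation. Values were fitted in both directions relative to DMSO, the negative control and baseline.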

[6] = CEETOX_H295R_PROG: CeeTox H295R High-throughput Steroidogenesis Assay for Progesterone (PROG) (AID 2283442); conditions: actives raise or lower the signal;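 for AC50: human H295R adrenal cells primed with 10 µM forskolin before dosing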
How it was run: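 H295R adrenal cells prestimulated 48 h with 10 uM forskolin, then exposed 48 h to test chemical in 0.1% DMSO. Progesterone in medium quantified by HPLC-MS/MS after MTBE extraction; viability checked by MTT in same wells.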

[7] = read-out: Tumor necrosis factor receptor superfamily member 6 (Homo sapiens) (UniProt P25445); test: LTEA_HepaRG_FAS: Life Technologies and Expression Analysis (LTEA) Assay for Fas cell surface death receptor (FAS) using HepaRG (AID 2283447); conditions: mRNA level, 48 h; actives raise or lower the signal
How it was run: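 FAS transcript level was measured by TaqMan qRT-PCR against three housekeeping genes after 48 h chemical exposure. Cells were HepaRG, 0.5% DMSO vehicle, with a top concentration of 100 uM and half-log dilutions over eight points, in duplicate.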

[8] = read-out: Fatty acid synthase (Homo sapiens) (UniProt P49327); test: LTEA_HepaRG_FASN: Life Technologies and Expression Analysis (LTEA) Assay for Fatty Acid Synthase (FASN) using HepaRG (AID 2283448); conditions: mRNA level, 48 h; actives raise or lower the signal
How it was run: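 Transcript-level assay: HepaRG liver cells are treated for 48 h across an eight-point range topping at 100 uM, and FASN mRNA, normalized to three housekeeping genes, is compared with DMSO controls in both directions.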

[9] = read-out: Cyclin D2 (CCND2), CCND2 (gene 894); test: LTEA_HepaRG_CCND2: Life Technologies and Expression Analysis (LTEA) Assay for Cyclin D2 (CCND2) using HepaRG (AID 2283449); conditions: mRNA level, 48 h; actives raise or lower the signal
How it was run: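 Read-out is CCND2 mRNA level measured by qRT-PCR in human HepaRG liver cells and normalised to three housekeeping genes. Chemicals were applied for 48 h at up to 100 uM, with gain or loss fitted relative to 0.5% DMSO.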

[10] = read-out: Cyclin Dependent Kinase Inhibitor 1A (CDKN1A), CDKN1A (gene 1026); test: LTEA_HepaRG_CDKN1A: Life Technologies and Expression Analysis (LTEA) Assay for Cyclin Dependent Kinase Inhibitor 1A (CDKN1A) using HepaRG (AID 2283450); conditions: mRNA level, 48 h; actives raise or lower the signal
How it was run: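 Differentiated HepaRG cells in serum-free induction medium, exposed 48 h in duplicate to eight half-log concentrations up to 100 uM in 0.5% DMSO. mRNA measured by TaqMan qRT-PCR, normalized to ACTB, GAPDH, POLR2A; bidirectional fit versus DMSO.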

[11] = read-out: catalase (CAT), CAT (gene 847); test: LTEA_HepaRG_CAT: Life Technologies and Expression Analysis (LTEA) Assay for catalase (CAT) using HepaRG (AID 2283452); conditions: mRNA level, 48 h; actives raise or lower the signal;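 for AC50: TaqMan qRT-PCR signal normalized to ACTB GAPDH and POLR2A housekeeping genes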
How it was run: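 Expression of CAT was quantified by TaqMan qRT-PCR with ACTB/GAPDH/POLR2A normalization after 48 h chemical exposure of HepaRG. Eight-point half-log series, top 100 uM, in 0.5% DMSO; gain or loss fitted against vehicle.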

[12] = read-out: flavin-containing dimethylaniline monooxygenases 3 (FMO3), FMO3 (gene 2328); test: LTEA_HepaRG_FMO3: Life Technologies and Expression Analysis (LTEA) Assay for flavin-containing dimethylaniline monooxygenases 3 (FMO3) using HepaRG (AID 2283453); conditions: mRNA level, 48 h; actives raise or lower the signal;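 for AC50: FMO3 transcript by TaqMan qRT-PCR normalized to ACTB GAPDH and POLR2A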
How it was run: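 HepaRG, 48 h exposure, 8-pt half-log series from 100 uM, 0.5% DMSO vehicle, duplicates; FMO3 transcript by Fluidigm TaqMan qRT-PCR, housekeeping-normalized; gain/loss fit vs DMSO.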

[13] = read-out: Cytochrome P450 (CYP1A1), CYP1A1 (gene 1543); test: LTEA_HepaRG_CYP1A1: Life Technologies and Expression Analysis (LTEA) Assay for Cytochrome P450 (CYP1A1) using HepaRG (AID 2283454); conditions: mRNA level, 48 h; actives raise or lower the signal
How it was run: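 Differentiated human HepaRG cells, after 48 h plating, exposed in duplicate for 48 h in serum-free induction medium to 8 half-log concentrations up to 100 uM in 0.5% DMSO. CYP1A1 mRNA by qRT-PCR, normalized to ACTB/GAPDH/POLR2A; bidirectional fit versus DMSO.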

[14] = read-out: CFLAR gene, CFLAR (gene 8837); test: LTEA_HepaRG_CFLAR: Life Technologies and Expression Analysis (LTEA) Assay for CFLAR gene using HepaRG (AID 2283455); conditions: mRNA level, 48 h; actives raise or lower the signal
How it was run: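 HepaRG, 48 h exposure, 8-pt conc-response (100 uM top, half-log), 0.5% DMSO vehicle, duplicates. CFLAR expression by qRT-PCR; ACTB/GAPDH/POLR2A normalization; gain or loss fit vs DMSO baseline.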

[15] = read-out: Forkhead box O1 (FOXO1), FOXO1 (gene 2308); test: LTEA_HepaRG_FOXO1: Life Technologies and Expression Analysis (LTEA) Assay for Forkhead box O1 (FOXO1) using HepaRG (AID 2283456); conditions: mRNA level, 48 h; actives raise or lower the signal
How it was run: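 Readout is FOXO1 transcript level by multiplexed qRT-PCR against three housekeeping genes, curve-fitted in both directions relative to 0.5% DMSO vehicle. Human HepaRG cultures received chemicals for 48 h, up to 100 uM in half-log steps.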

[16] = read-out: Cyclin D1 (CCND1), CCND1 (gene 595); test: LTEA_HepaRG_CCND1: Life Technologies and Expression Analysis (LTEA) Assay for Cyclin D1 (CCND1) using HepaRG (AID 2283451); conditions: mRNA level, 48 h; actives raise or lower the signal;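 note: TaqMan qRT-PCR transcript level normalised to ACTB GAPDH and POLR2A housekeeping genes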
How it was run: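 Differentiated HepaRG cells exposed 48 h in serum-free induction medium to eight half-log concentrations from 100 uM top, 0.5% DMSO, duplicates. CCND1 mRNA measured by Fluidigm TaqMan qRT-PCR, normalised to ACTB, GAPDH, POLR2A; bidirectional fit.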

[17] = CEETOX_H295R_ANDR: CeeTox H295R High-throughput Steroidogenesis Assay for Androstenedione (ANDR) (AID 2283436); conditions: actives raise or lower the signal
How it was run: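 Read-out is androstenedione secreted into medium, measured by tandem mass spectrometry after liquid-liquid extraction. Cells were H295R, dosed for 48 h per modified OECD 456; activity fitted in both directions relative to DMSO.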

[18] = CEETOX_H295R_ESTRADIOL: CeeTox H295R High-throughput Steroidogenesis Assay for Estradiol (AID 2283440); conditions: actives raise or lower the signal;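 note: estradiol secreted into medium quantified by LC-MS/MS after dansyl derivatisation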
How it was run: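 H295R cells pre-stimulated 48 h with 10 uM forskolin, then exposed 48 h to chemical in 0.1% DMSO. Medium estradiol quantified by MTBE extraction, dansyl derivatisation and HPLC-MS/MS; bidirectional fit versus DMSO; MTT viability required >/=70%.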

[19] = CEETOX_H295R_ESTRONE: CeeTox H295R High-throughput Steroidogenesis Assay for Estrone (AID 2283441); conditions: actives raise or lower the signal;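 note: estrone secreted into medium measured by LC-MS/MS after dansyl derivatization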
How it was run: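 H295R cells; 48 h forskolin (10 uM) prestimulation; 48 h compound exposure, 0.1% DMSO final. Medium estrone: MTBE extraction, dansyl derivatization, HPLC-MS/MS. Bidirectional fit vs DMSO.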

[20] = CEETOX_H295R_TESTO: CeeTox H295R High-throughput Steroidogenesis Assay for Testosterone (TESTO) (AID 2283457); conditions: actives raise or lower the signal
How it was run: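 H295R adrenal cells, passage ≤10, exposed to chemicals for 48 h. Testosterone in medium measured by MTBE extraction and HPLC-MS/MS against a 7-point standard curve. Bidirectional fit versus DMSO; MTT viability checked in the same wells.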

Measured: AC50

Fatty acid synthase (Homo sapiens), sequence (P49327 whole entry, looked up): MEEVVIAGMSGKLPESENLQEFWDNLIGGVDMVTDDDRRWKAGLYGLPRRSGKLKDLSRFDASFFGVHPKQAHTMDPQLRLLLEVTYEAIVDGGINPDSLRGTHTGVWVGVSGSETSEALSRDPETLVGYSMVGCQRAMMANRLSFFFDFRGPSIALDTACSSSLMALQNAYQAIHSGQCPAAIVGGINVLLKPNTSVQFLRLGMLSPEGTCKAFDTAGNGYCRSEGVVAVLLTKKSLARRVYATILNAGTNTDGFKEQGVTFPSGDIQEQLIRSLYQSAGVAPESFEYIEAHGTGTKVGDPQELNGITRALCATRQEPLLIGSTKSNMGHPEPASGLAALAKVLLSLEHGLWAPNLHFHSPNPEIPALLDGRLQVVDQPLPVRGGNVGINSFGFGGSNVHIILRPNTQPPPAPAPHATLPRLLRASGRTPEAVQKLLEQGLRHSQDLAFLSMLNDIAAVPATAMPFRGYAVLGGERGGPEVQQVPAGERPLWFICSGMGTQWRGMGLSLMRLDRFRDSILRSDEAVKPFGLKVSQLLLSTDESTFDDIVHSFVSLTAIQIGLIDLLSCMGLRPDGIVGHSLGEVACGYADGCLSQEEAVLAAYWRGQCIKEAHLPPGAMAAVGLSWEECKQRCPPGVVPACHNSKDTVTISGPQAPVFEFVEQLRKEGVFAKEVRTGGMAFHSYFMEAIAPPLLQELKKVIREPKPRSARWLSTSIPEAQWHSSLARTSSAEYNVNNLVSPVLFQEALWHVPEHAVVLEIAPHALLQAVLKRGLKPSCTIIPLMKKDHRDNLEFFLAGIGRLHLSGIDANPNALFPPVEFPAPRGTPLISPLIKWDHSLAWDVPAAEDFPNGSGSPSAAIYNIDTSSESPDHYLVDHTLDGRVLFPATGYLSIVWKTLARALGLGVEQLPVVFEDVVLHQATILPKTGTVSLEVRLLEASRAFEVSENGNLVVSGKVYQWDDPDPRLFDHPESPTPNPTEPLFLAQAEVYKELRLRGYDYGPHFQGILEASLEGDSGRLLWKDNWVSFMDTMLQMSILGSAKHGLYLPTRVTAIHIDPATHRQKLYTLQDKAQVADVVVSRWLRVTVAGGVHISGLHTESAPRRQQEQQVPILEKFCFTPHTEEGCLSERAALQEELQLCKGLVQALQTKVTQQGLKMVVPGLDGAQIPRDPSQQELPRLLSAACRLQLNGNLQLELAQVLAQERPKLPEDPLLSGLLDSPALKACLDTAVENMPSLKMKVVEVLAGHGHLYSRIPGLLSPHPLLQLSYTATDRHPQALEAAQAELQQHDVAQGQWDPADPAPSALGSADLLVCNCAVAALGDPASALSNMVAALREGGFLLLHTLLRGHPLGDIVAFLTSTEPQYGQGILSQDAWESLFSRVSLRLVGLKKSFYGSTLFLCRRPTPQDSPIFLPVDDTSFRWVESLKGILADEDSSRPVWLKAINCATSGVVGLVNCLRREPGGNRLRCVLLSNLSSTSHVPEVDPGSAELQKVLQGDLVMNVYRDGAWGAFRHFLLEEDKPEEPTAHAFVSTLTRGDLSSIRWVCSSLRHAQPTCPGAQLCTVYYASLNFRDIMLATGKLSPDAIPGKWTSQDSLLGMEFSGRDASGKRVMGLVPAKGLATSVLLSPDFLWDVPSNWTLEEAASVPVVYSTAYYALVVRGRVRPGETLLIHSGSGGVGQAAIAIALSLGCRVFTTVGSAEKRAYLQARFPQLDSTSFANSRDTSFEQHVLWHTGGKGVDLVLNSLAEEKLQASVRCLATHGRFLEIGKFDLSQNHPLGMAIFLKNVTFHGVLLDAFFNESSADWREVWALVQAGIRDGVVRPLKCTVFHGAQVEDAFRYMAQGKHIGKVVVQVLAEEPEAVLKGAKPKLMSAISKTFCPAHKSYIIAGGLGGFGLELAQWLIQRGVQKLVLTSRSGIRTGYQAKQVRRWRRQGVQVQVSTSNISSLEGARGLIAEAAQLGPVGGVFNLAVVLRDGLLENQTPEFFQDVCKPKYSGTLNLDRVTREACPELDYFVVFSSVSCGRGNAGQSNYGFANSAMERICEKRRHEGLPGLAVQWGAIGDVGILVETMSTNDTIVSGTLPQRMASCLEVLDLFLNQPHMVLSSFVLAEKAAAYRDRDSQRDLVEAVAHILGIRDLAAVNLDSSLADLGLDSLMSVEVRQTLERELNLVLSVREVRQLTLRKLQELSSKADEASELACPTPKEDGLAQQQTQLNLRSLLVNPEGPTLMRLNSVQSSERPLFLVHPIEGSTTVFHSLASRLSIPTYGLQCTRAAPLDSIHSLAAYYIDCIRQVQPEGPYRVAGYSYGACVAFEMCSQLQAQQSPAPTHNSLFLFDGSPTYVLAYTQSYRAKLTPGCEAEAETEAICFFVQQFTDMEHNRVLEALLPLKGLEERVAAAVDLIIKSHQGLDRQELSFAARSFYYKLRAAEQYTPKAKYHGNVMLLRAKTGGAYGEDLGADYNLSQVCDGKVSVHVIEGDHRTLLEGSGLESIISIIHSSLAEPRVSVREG

S=C(S)NCCNC(=S)S.[Mn+2].[S-]C([S-])=NCCN=C([S-])[S-].[Zn+2]
active: [7] 1.63 µM | [8] 1.14 µM and 714 nM and 1.11 µM | [10] 25 µM and 3.66 µM | [11] 881 nM and 1.09 µM and 1.05 µM | [12] 4.22 µM and 2.04 µM and 2.68 µM | [13] 116 nM and 122 nM | [14] 1.31 µM and 1.18 µM and 1.48 µM | [15] 4.79 µM and 9.06 µM
inactive: [1] | [2] | [3] | [4] | [5] | [6] | [7] | [9] | [10] | [15]

S=C([S-])NCCNC(=S)[S-].[Mn+2]
active: [7] 5.41 µM | [8] 2.55 µM | [16] 0.485 µM | [11] 2.97 µM | [12] 5.71 µM | [13] 8.74 µM | [14] 3.43 µM | [15] 9.26 µM
inactive: [1] | [2] | [3] | [4] | [5] | [6] | [9] | [10]

c1ccc2[nH]c(-c3cscn3)nc2c1
active: [6] 59 µM | [13] 18.9 µM
not listed: [16]
inactive: all other assays above

C#CCOC(=O)[C@@H](C)Oc1ccc(Oc2ncc(Cl)cc2F)cc1
active: [3] 9.84 µM | [5] 6.87 µM | [6] 9.01 µM | [8] 13.3 µM | [13] 33 µM
not listed: [9] | [16] | [17] | [20]
inactive: all other assays above

CCOC(=O)c1ccc(O)cc1
active: [3] 31 µM | [5] 37.7 µM | [6] 36.5 µM
not listed: [1] | [16] | [17] | [20]
inactive: all other assays above
